{"source": "PubChem BioAssay (NCATS)", "note": "Records with an inconclusive call do not appear. Entries that show only a call come without a potency. Activity calls are given as the source filed them. Calls come from the whole dose curve; as a rule, active = well fitted inhibition curve with a large enough effect; inconclusive = small, poorly fitted or top-dose-only effect; inactive = flat fitted curve, though single readings scatter. Potency is the fitted concentration of half-maximal effect.", "data": [{"biological_target": "Ubiquitin carboxyl-terminal hydrolase 1 (Homo sapiens) (UniProt O94782)", "sequence (O94782 whole entry, looked up)": "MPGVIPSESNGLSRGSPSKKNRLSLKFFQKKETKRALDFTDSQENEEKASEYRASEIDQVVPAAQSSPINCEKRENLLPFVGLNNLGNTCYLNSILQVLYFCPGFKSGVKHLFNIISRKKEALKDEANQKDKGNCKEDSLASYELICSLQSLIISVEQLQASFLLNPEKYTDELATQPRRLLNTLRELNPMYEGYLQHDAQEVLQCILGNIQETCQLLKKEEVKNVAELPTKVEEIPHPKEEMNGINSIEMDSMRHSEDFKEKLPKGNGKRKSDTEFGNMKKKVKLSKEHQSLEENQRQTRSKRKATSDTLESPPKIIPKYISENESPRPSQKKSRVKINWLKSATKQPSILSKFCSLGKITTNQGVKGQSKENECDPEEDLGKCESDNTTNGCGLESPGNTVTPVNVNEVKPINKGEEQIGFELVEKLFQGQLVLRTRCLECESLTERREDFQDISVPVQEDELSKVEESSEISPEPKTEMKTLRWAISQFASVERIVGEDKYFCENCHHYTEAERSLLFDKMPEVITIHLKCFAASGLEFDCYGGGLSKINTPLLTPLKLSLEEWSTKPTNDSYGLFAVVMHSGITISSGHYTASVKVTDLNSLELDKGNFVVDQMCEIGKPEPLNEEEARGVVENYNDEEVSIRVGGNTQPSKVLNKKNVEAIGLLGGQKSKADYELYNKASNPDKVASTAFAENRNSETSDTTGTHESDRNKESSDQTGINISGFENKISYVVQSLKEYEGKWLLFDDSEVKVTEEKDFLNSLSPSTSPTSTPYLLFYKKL", "assay": "Inhibitors of USP1/UAF1: Pilot qHTS (AID 504865); note: nearly all actives have a fitted effect of over 35% in size", "conditions": "purified USP1/UAF1, Ub-rhodamine cleavage fluorescence; series mostly up to 54.9 µM", "summary_of_the_method": "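1nM USP1/UAF1 + cpd, 15 min RT; start w/ Ub-Rho 150nM final; kinetic FL 480/540 nm, 6 reads q60 s. Buffer 50mM HEPES pH 7.8, 0.5mM EDTA, 1mM TCEP, 0.01% Tween-20, 0.1 mg/ml BSA.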", "values": [{"smiles": "FC(F)(F)c1ccccc1-c1nccc(NCc2cccs2)n1", "Potency": "11.2 µM (active)"}, {"smiles": "CN1CCN(c2ncc3ncc(=O)n(C[C@H]4CCCO4)c3n2)CC1", "Potency": "inactive"}, {"smiles": "COCCn1c(=O)c(-c2cccc(C#N)c2)nc2cnc(Oc3ccccc3)nc21", "Potency": "inactive"}, {"smiles": "CS(=O)(=O)Nc1cccc(-c2ccc3ncnc(Nc4ccccc4)c3c2)c1", "Potency": "inactive"}, {"smiles": "FC(F)(F)c1ccccc1-c1nc(NCc2cccs2)c2ccccc2n1", "Potency": "7.94 µM (active)"}, {"smiles": "c1ccc(CNc2ncnc3ccc(-c4cccnc4)cc23)cc1", "Potency": "inactive"}, {"smiles": "COc1ccc(-c2nc3cnc(N4CCN(C)CC4)nc3n(Cc3cccs3)c2=O)cc1", "Potency": "inactive"}, {"smiles": "COCCn1c(=O)cnc2cnc(Nc3cccc(OC)c3)nc21", "Potency": "inactive"}, {"smiles": "COCCn1c(=O)cnc2cnc(Nc3ccccc3)nc21", "Potency": "inactive"}, {"smiles": "CN1CCN(c2ncc3nc(-c4cc(F)cc(F)c4)c(=O)n(CCc4ccccc4)c3n2)CC1", "Potency": "inactive"}, {"smiles": "O=c1c(-c2ccc(F)cc2)nc2cnc(N3CCNCC3)nc2n1C1CC1", "Potency": "inactive"}, {"smiles": "COc1ccc(-n2c(=O)c(-c3ccc(Cl)cc3)nc3cnc(N4CCNCC4)nc32)cc1", "Potency": "inactive"}, {"smiles": "COCCNc1ncnc2ccc(-c3cccc(OC)c3)cc12", "Potency": "inactive"}, {"smiles": "O=c1c(-c2ccc(Cl)cc2)nc2cnc(N3CCOCC3)nc2n1-c1ccccc1", "Potency": "inactive"}, {"smiles": "CN(C)c1ncc2nc(-c3ccc(F)cc3)c(=O)n(Cc3ccc(F)cc3)c2n1", "Potency": "inactive"}, {"smiles": "COc1ccc(-c2nc3cnc(Oc4ccccc4)nc3n(CCC#N)c2=O)cc1", "Potency": "inactive"}, {"smiles": "COc1cccc(Nc2ncc3nc(CCc4ccccc4)c(=O)n(C)c3n2)c1", "Potency": "inactive"}]}]}
